For part of these data: Potency and affinity values are given separately.
How the values were obtained:
Staphylococcus aureus = assay: Antibacterial activity against Staphylococcus aureus MRSA ATCC 43300 (CO-ADD:GP_020); MIC in CAMBH media using NBS plates, by Resazurin F(560/590); format: functional; settings: Concentration 20 uM, ASSAY_TEST Inhibition of Bacterial Growth, detection method Resazurin, Fluorescence (ex560/em590), MEDIA CAMHB, plate type 384well, CORNING #3640, time 18 hr
Acinetobacter baumannii = assay: Antibacterial activity against Acinetobacter baumannii ATCC 19606 (CO-ADD:GN_034); MIC in CAMBH media using NBS plates, by Resazurin F(560/590); format: functional; settings: Concentration 20 uM, ASSAY_TEST Inhibition of Bacterial Growth, detection method Resazurin, Fluorescence (ex560/em590), MEDIA CAMHB, plate type 384well, CORNING #3640, time 18 hr
Escherichia coli = assay: Antibacterial activity against Escherichia coli ATCC 25922 (CO-ADD:GN_001); MIC in CAMBH media using NBS plates, by Resazurin F(560/590); format: functional; settings: Concentration 20 uM, ASSAY_TEST Inhibition of Bacterial Growth, detection method Resazurin, Fluorescence (ex560/em590), MEDIA CAMHB, plate type 384well, CORNING #3640, time 18 hr
Klebsiella pneumoniae = settings: Concentration 20 uM; ASSAY_TEST Inhibition of Bacterial Growth; detection method Absorption (OD600); MEDIA CAMHB; plate type 384well; NBS; CORNING #3640; time 18 hr
Candida albicans = settings: 20 µM
Cryptococcus neoformans = settings: Concentration 20 uM; ASSAY_TEST Inhibition of Fungal Growth; detection method Resazurin; Absorption (OD600-OD570); plate type 384well; NBS; CORNING #3640

O=C(Nc1ccc(C2=NCCCN2)cc1)Nc1ccc(C2=NCCCN2)cc1
Inhibition (Staphylococcus aureus): 7.85%
Inhibition (Acinetobacter baumannii): 9.82%
Inhibition (Escherichia coli): -5.49%
Inhibition (Klebsiella pneumoniae): 24.63%
Inhibition (Candida albicans): 1.67%
Inhibition (Cryptococcus neoformans): -6.84%

C#CCSc1nc(-c2ccco2)n[nH]1
Inhibition (Staphylococcus aureus): 6.25%
Inhibition (Acinetobacter baumannii): 16.42%
Inhibition (Escherichia coli): -3.2%
Inhibition (Klebsiella pneumoniae): 9.41%
Inhibition (Candida albicans): 3.4%
Inhibition (Cryptococcus neoformans): -6.15%

CN(CCC#N)c1ccc(/C=C(\C#N)c2cccc(C(F)(F)F)c2)cc1
Inhibition (Staphylococcus aureus): -1.81%
Inhibition (Acinetobacter baumannii): 5.38%
Inhibition (Escherichia coli): -0.01%
Inhibition (Klebsiella pneumoniae): 0.85%
Inhibition (Candida albicans): 3.04%
Inhibition (Cryptococcus neoformans): -3.8%

c1ccc2c(c1)[nH]c1c3ccccc3sc21
Inhibition (Staphylococcus aureus): 12.39%
Inhibition (Acinetobacter baumannii): -1.18%
Inhibition (Escherichia coli): 0.28%
Inhibition (Klebsiella pneumoniae): 11.83%
Inhibition (Candida albicans): 5.08%
Inhibition (Cryptococcus neoformans): -2.59%

CC1=NCC(C)c2ccccc21 (stereo not given)
Inhibition (Staphylococcus aureus): 18.64%
Inhibition (Acinetobacter baumannii): -4.26%
Inhibition (Escherichia coli): 9.51%
Inhibition (Klebsiella pneumoniae): 8.39%
Inhibition (Candida albicans): -2.04%
Inhibition (Cryptococcus neoformans): -2.64%

CC(C)CNC(=O)/C=C\C(=O)O
Inhibition (Staphylococcus aureus): -0.87%
Inhibition (Acinetobacter baumannii): -6.9%
Inhibition (Escherichia coli): -14.17%
Inhibition (Klebsiella pneumoniae): 9.3%
Inhibition (Candida albicans): 3.69%
Inhibition (Cryptococcus neoformans): 32.61%

Cc1cc(C)n(C(=N)NC(=O)c2ccccc2)n1
Inhibition (Staphylococcus aureus): 12.05%
Inhibition (Acinetobacter baumannii): 6.54%
Inhibition (Escherichia coli): -0.32%
Inhibition (Klebsiella pneumoniae): 6.77%
Inhibition (Candida albicans): 6.7%
Inhibition (Cryptococcus neoformans): -12%

COc1cc(C(=O)OC(C)CN2CCOCC2)cc(OC)c1OC (stereo not given)
Inhibition (Staphylococcus aureus): 13.82%
Inhibition (Acinetobacter baumannii): 10.27%
Inhibition (Escherichia coli): 6.24%
Inhibition (Klebsiella pneumoniae): 16.73%
Inhibition (Candida albicans): -2.91%
Inhibition (Cryptococcus neoformans): -0.56%

Oc1ccccc1/N=C/c1c(O)ccc2ccccc12
Inhibition (Staphylococcus aureus): 7.8%
Inhibition (Acinetobacter baumannii): -11.56%
Inhibition (Escherichia coli): 8.07%
Inhibition (Klebsiella pneumoniae): 1.58%
Inhibition (Candida albicans): 52.3%
Inhibition (Cryptococcus neoformans): 25.14%

N#Cc1ccc(NC2c3ccccc3CC2O)cc1 (stereo not given)
Inhibition (Staphylococcus aureus): -13.68%
Inhibition (Acinetobacter baumannii): -7.5%
Inhibition (Escherichia coli): -15.24%
Inhibition (Klebsiella pneumoniae): 3.05%
Inhibition (Candida albicans): 0.94%
Inhibition (Cryptococcus neoformans): 8.31%

CC(C)(C)N1CCC1CN (stereo not given)
Inhibition (Staphylococcus aureus): 2.17%
Inhibition (Acinetobacter baumannii): -8.31%
Inhibition (Escherichia coli): 10.97%
Inhibition (Klebsiella pneumoniae): 10.11%
Inhibition (Candida albicans): 3.04%
Inhibition (Cryptococcus neoformans): -5.34%

Cc1c(Cl)ccc2c(C(=O)O)cc(-c3ccccc3)nc12
Inhibition (Staphylococcus aureus): -8.14%
Inhibition (Acinetobacter baumannii): 11.6%
Inhibition (Escherichia coli): 2.11%
Inhibition (Klebsiella pneumoniae): 26.83%
Inhibition (Candida albicans): 2.48%
Inhibition (Cryptococcus neoformans): 13.39%

O=C(NC1CCCCC1)c1cc2ccccc2cc1O
Inhibition (Staphylococcus aureus): 11.46%
Inhibition (Acinetobacter baumannii): 7.31%
Inhibition (Escherichia coli): 4.75%
Inhibition (Klebsiella pneumoniae): 14.67%
Inhibition (Candida albicans): 0.86%
Inhibition (Cryptococcus neoformans): -3.07%

O=C(O)CSc1nc2ccccc2s1
Inhibition (Staphylococcus aureus): 14.28%
Inhibition (Acinetobacter baumannii): -9.51%
Inhibition (Escherichia coli): 3.19%
Inhibition (Klebsiella pneumoniae): 0.1%
Inhibition (Candida albicans): 13.9%
Inhibition (Cryptococcus neoformans): -12.74%

O=C(O)/C=C\c1cc2c(cc1[N+](=O)[O-])OCO2
Inhibition (Staphylococcus aureus): 16.17%
Inhibition (Acinetobacter baumannii): -13.7%
Inhibition (Escherichia coli): 7.39%
Inhibition (Klebsiella pneumoniae): 10.81%
Inhibition (Candida albicans): 3.76%
Inhibition (Cryptococcus neoformans): -6.94%

CC(=O)n1cc(C2CC(=O)OC3=C2CC(=O)C(C)(C)C3)c2ccccc21 (stereo not given)
Inhibition (Staphylococcus aureus): 13.95%
Inhibition (Acinetobacter baumannii): 4.13%
Inhibition (Escherichia coli): 1.01%
Inhibition (Klebsiella pneumoniae): 11.94%
Inhibition (Candida albicans): 2.8%
Inhibition (Cryptococcus neoformans): -0.61%

Cc1c(C(C)(C(=O)O)c2c(C)n(C)c3ccccc23)c2ccccc2n1C
Inhibition (Staphylococcus aureus): 11.46%
Inhibition (Acinetobacter baumannii): 7.57%
Inhibition (Escherichia coli): 2.78%
Inhibition (Klebsiella pneumoniae): 3.48%
Inhibition (Candida albicans): 9.04%
Inhibition (Cryptococcus neoformans): -5.48%

CCCCNC(=O)Nc1ccccc1CC
Inhibition (Staphylococcus aureus): 14.67%
Inhibition (Acinetobacter baumannii): 10.42%
Inhibition (Escherichia coli): 0.25%
Inhibition (Klebsiella pneumoniae): 11.35%
Inhibition (Candida albicans): 3.55%
Inhibition (Cryptococcus neoformans): -6.96%

Clc1ccc(/C=C/c2nc(Cl)c(-c3ccc(Cl)cc3)c(Cl)n2)cc1
Inhibition (Staphylococcus aureus): 8.11%
Inhibition (Acinetobacter baumannii): 11.58%
Inhibition (Escherichia coli): 9.97%
Inhibition (Klebsiella pneumoniae): 19.84%
Inhibition (Candida albicans): 4.64%
Inhibition (Cryptococcus neoformans): -12.98%

NC(=O)C1=CC2C3C=CC2(O)C(=O)OC3O1 (stereo not given)
Inhibition (Staphylococcus aureus): -0.72%
Inhibition (Acinetobacter baumannii): 9.98%
Inhibition (Escherichia coli): -7.05%
Inhibition (Klebsiella pneumoniae): 15.67%
Inhibition (Candida albicans): 3.39%
Inhibition (Cryptococcus neoformans): 2.22%

C(=C\c1ccccn1)/c1ccccn1
Inhibition (Staphylococcus aureus): -7.74%
Inhibition (Acinetobacter baumannii): -5.17%
Inhibition (Escherichia coli): -19.26%
Inhibition (Klebsiella pneumoniae): 9.47%
Inhibition (Candida albicans): 4.3%
Inhibition (Cryptococcus neoformans): 26.47%

O=C1C2C3C=CC(CC3)C2S(=O)(=O)C2C3C=CC(CC3)C12 (stereo not given)
Inhibition (Staphylococcus aureus): 13.49%
Inhibition (Acinetobacter baumannii): 12.35%
Inhibition (Escherichia coli): 8.07%
Inhibition (Klebsiella pneumoniae): 7.08%
Inhibition (Candida albicans): 3.05%
Inhibition (Cryptococcus neoformans): -7.34%

Cc1cccnc1NC(=O)c1csnn1
Inhibition (Staphylococcus aureus): 5.73%
Inhibition (Acinetobacter baumannii): -12.69%
Inhibition (Escherichia coli): 4.7%
Inhibition (Klebsiella pneumoniae): 9.01%
Inhibition (Candida albicans): -1.09%
Inhibition (Cryptococcus neoformans): -4.1%

NC(=O)CCC(C(=O)O)N1C(=O)C2C3CCC(C3)C2C1=O (stereo not given)
Inhibition (Staphylococcus aureus): -3.52%
Inhibition (Acinetobacter baumannii): -4.02%
Inhibition (Escherichia coli): -8.27%
Inhibition (Klebsiella pneumoniae): 4.97%
Inhibition (Candida albicans): 2.39%
Inhibition (Cryptococcus neoformans): -5.24%

Nc1n[nH]c(CO)n1.O=C(O)CO
Inhibition (Staphylococcus aureus): 4.42%
Inhibition (Acinetobacter baumannii): -8.74%
Inhibition (Escherichia coli): 3.45%
Inhibition (Klebsiella pneumoniae): 8.84%
Inhibition (Candida albicans): 0.2%
Inhibition (Cryptococcus neoformans): -5.13%

Reference: ChEMBL document CHEMBL4296182, “CO-ADD screening of NIH NCI Diversity Set V”
